Assay results published in PubChem BioAssay AID1159580 (chemical genetic matrix, 2015).
Several values for one entry are separate records, joined by “and”; a condition that tells them apart may be missing. Identical values can stand only once. Hit rate of the full screen: of about 5,500 compounds, about 2,000 (36%) were called active. Inconclusive results (about 18%) are left out. No stated cut-off is given here; in the data, active means normalized growth mostly below about 0.91 (no sharp cut-off); inconclusive means no clear call, values can overlap the other calls; inactive means mostly above about 0.92. Some of the results follow.

Test: chemical genetic growth profiling, strain panel (AID 1159580);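 further: tested at 20 µM; growth read once vehicle control cultures reached saturation at 30 °C; 1 = growth at the plate median or of vehicle wells; lower values mean less growth of the strain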
Conditions: S. cerevisiae deletion strains, growth OD

Measured: normalized growth

CCCN1C[C@H](CSC)C[C@@H]2c3cccc4[nH]cc(c34)C[C@H]21
inactive: locus YAL013W, strain DEP1, active compounds read low 0.997 | locus YAL021C, strain ccr4, active compounds read low 0.978 | locus YAL026C, strain drs2, active compounds read low 1.02 | locus YAL030W, strain snc1, active compounds read low 1.02 | locus YBL061C, strain skt5, active compounds read low 1.01 | locus YBR009C, strain hhf1, active compounds read low 1.02 | locus YBR021W, strain FUR4, active compounds read low 0.965 | locus YBR023C, strain chs3, active compounds read low 0.998 | locus YBR171W, strain sec66, active compounds read low 1.02 | locus YBR229C, strain ROT2, active compounds read low 1 | locus YBR231C, strain swc5, active compounds read low 1.01 | locus YBR279W, strain paf1, active compounds read low 0.996 | locus YCL011C, strain gbp2, active compounds read low 1.02 | locus YCL016C, strain dcc1, active compounds read low 1.01 | locus YCL029C, strain bik1, active compounds read low 1.02 | locus YCL069W, strain vba3, active compounds read low 1.01 | locus YCR088W, strain abp1, active compounds read low 1.01 | locus YDL005C, strain med2, active compounds read low 0.994 | locus YDL035C, strain GPR1, active compounds read low 0.992 | locus YDL040C, strain nat1, active compounds read low 0.996 | locus YDL074C, strain BRE1, active compounds read low 0.975 | locus YDL101C, strain DUN1, active compounds read low 0.992 | locus YDL134C, strain PPH21, active compounds read low 1.01 | locus YDL185W, strain tfp1, active compounds read low 1.02 | locus YDL192W, strain arf1, active compounds read low 1.02 | locus YDR001C, strain nth1, active compounds read low 1.01 | locus YDR069C, strain doa4, active compounds read low 0.994 | locus YDR101C, strain arx1, active compounds read low 1 | locus YDR137W, strain rgp1, active compounds read low 1.1 | locus YDR150W, strain NUM1, active compounds read low 0.989 | locus YDR159W, strain sac3, active compounds read low 0.989 | locus YDR162C, strain NBP2, active compounds read low 0.97 | locus YDR195W, strain ref2 1.03 | locus YDR297W, strain sur2, active compounds read low 1.01 | locus YDR318W, strain mcm21, active compounds read low 1.03 | locus YDR334W, strain swr1, active compounds read low 1.02 | locus YDR335W, strain msn5, active compounds read low 1.02 | locus YDR388W, active compounds read low 1.02 | locus YDR392W, strain spt3, active compounds read low 1.02 | locus YDR502C, strain sam2, active compounds read low 1.01 | locus YEL003W, strain gim4, active compounds read low 1.01 | locus YEL037C, strain rad23, active compounds read low 1.01 | locus YEL061C, strain CIN8 (second series), active compounds read low 1.02 | locus YEL061C, strain CIN8, active compounds read low 0.999 | locus YER015W, strain faa2, active compounds read low 1.01 | locus YER016W, strain bim1, active compounds read low 1.02 | locus YER110C, active compounds read low 1.02 | locus YER111C, strain swi4, active compounds read low 1.01 | locus YER155C, strain BEM2 (second series), active compounds read low 0.999 | locus YER155C, strain BEM2, active compounds read low 1 | locus YER167W, strain BCK2, active compounds read low 1 | locus YFR010W, strain ubp6, active compounds read low 0.987 | locus YGL078C, strain dbp3, active compounds read low 1.01 | locus YGL086W, strain mad1, active compounds read low 1.02 | locus YGL167C, strain pmr1, active compounds read low 1.02 | locus YGL173C, strain kem1, active compounds read low 1 | locus YGL227W, strain vid30, active compounds read low 1.01 | locus YGL240W, strain doc1, active compounds read low 0.991 | locus YGL248W, strain PDE1, active compounds read low 0.998 | locus YGL253W, strain hxk2, active compounds read low 1.01 | locus YGR078C, strain PAC10, active compounds read low 0.988 | locus YGR135W, strain pre9, active compounds read low 0.985 | locus YGR229C, strain SMI1, active compounds read low 0.984 | locus YGR252W, strain gcn5, active compounds read low 1.06 | locus YHR013C, strain ard1, active compounds read low 1 | locus YHR027C, strain rpn1, active compounds read low 1.02 | locus YHR030C, strain SLT2, active compounds read low 1.01 and 1.02 | locus YHR079C, strain IRE1 (second series), active compounds read low 1.01 | locus YHR079C, strain IRE1, active compounds read low 1.04 | locus YHR094C, strain hxt1, active compounds read low 1.02 | locus YHR129C, strain ARP1, active compounds read low 1 | locus YHR142W, strain chs7, active compounds read low 1.02 | locus YHR200W, strain rpn10, active compounds read low 1.01 | locus YIL066C, strain RNR3, active compounds read low 1.01 | locus YIL073C, strain SPO22, active compounds read low 1.08 | locus YIL125W, strain kgd1, active compounds read low 1 | locus YIR030C, strain dcg1, active compounds read low 1.01 | locus YJL092W, strain hpr5, active compounds read low 1.01 | locus YJL095W, strain BCK1 (second series), active compounds read low 1.01 | locus YJL095W, strain BCK1, active compounds read low 0.975 and 1.04 | locus YJL115W, strain asf1, active compounds read low 1.02 | locus YJL129C, strain trk1, active compounds read low 1.03 | locus YJL134W, strain LCB3, active compounds read low 0.993 | locus YJL154C, strain vps35, active compounds read low 1.01 | locus YJL164C, strain tpk1, active compounds read low 1.01 | locus YJL166W, strain qcr8, active compounds read low 1.01 | locus YJL168C, strain set2, active compounds read low 1.03 | locus YJL187C, strain SWE1 (second series), active compounds read low 1 | locus YJR043C, strain POL32, active compounds read low 1 | locus YJR066W, strain TOR1, active compounds read low 0.985 | locus YJR075W, strain HOC1, active compounds read low 0.98
